12 compounds from PubChem BioAssay (NCATS) can be followed below.

Experiment [1] is described as follows: qHTS Screen of the MIPE 4.0 Collection Against Ewings Sarcoma (TC32) (AID 1259256). Also: nearly all actives have a fitted effect of over 45% in size. The method in brief:
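Dose series incubated 48 h with cells in RPMI plus 5% FBS, glutamine and penicillin/streptomycin; cell viability then quantified via CellTiter-Glo.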

The nature of experiment [2]: P-glycoprotein substrates identified in KB-8-5-11 adenocarcinoma cell line, qHTS therapeutic library screen (AID 1346987). Also: nearly all actives have a fitted effect of over 65% in size. The method in brief:
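P-gp-mediated resistance screen: KB-8-5-11 cells treated 72 h with compounds in dose-response. CellTiter-Glo viability.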
(qHTS replaces the single test concentration by a dilution series.)

Experiment [3] in a line: NS1 protein of Zika virus - qHTS assay to identify small molecule inhibitors in human HEK 293 cells (AID 1347053). Also: nearly all actives have a fitted effect of over 55% in size. The procedure, abridged:
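Following 20 h seeding, HEK 293 cells took compound, then 1 h later ZIKV MR766 (MOI = 0.5). Incubation ran 24 h at 37 C before TR-FRET detection of NS1; a drop in signal indicates inhibition.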

Experiment [4] is described as follows: qHTS of pediatric cancer cell lines to identify multiple opportunities for drug repurposing: Primary screen for SJ-GBM2 cells (AID 1347091). The procedure, abridged:
(§1)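 Viability measured as metabolically active cells via CellTiter-Glo luminescence following 48 hours of compound exposure, 11-point dilutions in confirmatory testing. 500-1,000 cells/well plated 5 hours before dosing; controls were DMSO and 2.3 µM bortezomib.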

Experiment [5] can be described thus: qHTS of pediatric cancer cell lines to identify multiple opportunities for drug repurposing: Primary screen for A673 cells (AID 1347092). Also: nearly all actives have a fitted effect of over 45% in size. The method in brief:
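Titration-based qHTS on A673 cells: MIPE compounds spanned 11 points (0.78 nM to 46 µM final), NPC compounds 8 points (0.59 nM to 46 µM final). Viability after 48 h was measured by ATP luminescence.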

Experiment [6] can be described thus: qHTS of pediatric cancer cell lines to identify multiple opportunities for drug repurposing: Primary screen for SK-N-MC cells (AID 1347093). The procedure, abridged: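 Metabolically active cells were quantified by ATP-dependent luminescence (CellTiter-Glo, 15 min at room temperature) following 48 h treatment. Cells had been plated at 500-1,000 per well and settled for 5 h beforehand.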

Experiment [7] in a line: qHTS of pediatric cancer cell lines to identify multiple opportunities for drug repurposing: Primary screen for BT-37 cells (AID 1347094). The method in brief: (§2)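 Plated cells (500-1,000 per well, growth media) were allowed to settle for 5 hours, treated with compound dilutions for 48 hours, then lysed with CellTiter-Glo for 15 min at room temperature before luminescence reading.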

The nature of experiment [8]: qHTS of pediatric cancer cell lines to identify multiple opportunities for drug repurposing: Primary screen for NB-EBc1 cells (AID 1347095). The procedure, abridged:
as §2

The nature of experiment [9]: qHTS of pediatric cancer cell lines to identify multiple opportunities for drug repurposing: Primary screen for Saos-2 cells (AID 1347097). Also: nearly all actives have a fitted effect of over 40% in size. The method in brief: as §2
Experiment [10] in a line: qHTS of pediatric cancer cell lines to identify multiple opportunities for drug repurposing: Primary screen for NB1643 cells (AID 1347099). Also: nearly all actives have a fitted effect of over 50% in size. The method in brief:
as §2

The nature of experiment [11]: qHTS of pediatric cancer cell lines to identify multiple opportunities for drug repurposing: Primary screen for LAN-5 cells (AID 1347100). The procedure, abridged: (§3)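 Viability after 48 h compound treatment at 37C, 500-1,000 cells/well, read as ATP luminescence with CellTiter-Glo. Primary screens used 11-point (MIPE, 0.78 nM-46 µM) or 8-point (NPC, 0.59 nM-46 µM) final concentrations; follow-up screens used 11-point dilutions.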

A short description of experiment [12]: qHTS of pediatric cancer cell lines to identify multiple opportunities for drug repurposing: Primary screen for TC32 cells (AID 1347089). Also: nearly all actives have a fitted effect of over 60% in size. The procedure, abridged:
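A viability screen of TC32 cells was run over 48 h, with primary MIPE doses spanning 0.78 nM–46 µM and NPC doses 0.59 nM–46 µM. ATP luminescence (CellTiter-Glo) served as the read-out.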

Experiment [13] is described as follows: qHTS of pediatric cancer cell lines to identify multiple opportunities for drug repurposing: Primary screen for DAOY cells (AID 1347090). Also: nearly all actives have a fitted effect of over 55% in size. The method in brief: as §1
Experiment [14] in a line: qHTS of pediatric cancer cell lines to identify multiple opportunities for drug repurposing: Primary screen for U-2 OS cells (AID 1347096). Also: nearly all actives have a fitted effect of over 50% in size. The procedure, abridged: as §3
Experiment [15] in a line: qHTS of pediatric cancer cell lines to identify multiple opportunities for drug repurposing: Primary screen for SK-N-SH cells (AID 1347098). Also: nearly all actives have a fitted effect of over 65% in size. The procedure, abridged:
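Cells (500-1,000/well) rested 5 h, then received compounds for 48 h; metabolically active cells were measured by CellTiter-Glo luminescence. Final concentrations spanned up to 46 µM (MIPE, 11-point) or 0.59 nM-46 µM (NPC, 8-point) in primary screens, 11-point in follow-ups.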

Molecules are shown by their SMILES. Results filed as inconclusive are left out. Active and inactive are the calls of the source. Calls follow the shape of the dose curve; as a rule, active = well fitted curve in the direction sought with a large enough effect; inconclusive = small, poorly fitted or top-dose-only effect, or another doubt; inactive = no such curve, though single readings can be large; an effect the other way counts as inactive or inconclusive.
Potency is read from the fitted curve at half-maximal effect.

For `FC(F)c1nc2ccccc2n1-c1nc(N2CCOCC2)nc(N2CCOCC2)n1`, the Potency in experiment [1] is 0.118 µM (active); in experiment [2], 1.16 µM (active); in experiment [3], 1.87 µM (active); in experiment [4], 0.0743 µM (active); in experiment [5] it was 1.18 µM (active); in experiment [6], 0.059 µM (active). In addition, the Potency in [7] was 1.09 µM (active); in experiment [8] it was 0.662 µM (active); in [9], 0.526 µM (active); in [10] it was 1.48 µM (active); in experiment [11] it was 1.18 µM (active).
Regarding `Nc1nc(=O)n([C@H]2C[C@H](O)[C@@H](CO)O2)cc1F`, the Potency in experiment [1] is 0.0296 µM (active); in experiment [2], 4.18 µM (active); in experiment [12] it was 0.829 µM (active); in [8], 3.72 µM (active). The Potency entry in experiment [13], in experiment [4], in experiment [14], in [9], in experiment [15] and in experiment [10] was “inactive” in each case.
For the compound `CNC(=O)c1cccc(-c2ccc3c(N4CCOC[C@H]4C)nc(N4CCOC[C@H]4C)nc3n2)c1`, the Potency was 0.059 µM (active) in experiment [1]; 0.0662 µM (active) in [2]; 0.105 µM (active) in experiment [4]; 0.148 µM (active) in experiment [5]; 0.0148 µM (active) in [6]; 0.122 µM (active) in [7]. Moreover, the values for the Potency in experiment [8], in experiment [9] and in [11] were 0.132 µM (active), 0.833 µM (active) and 4.18 µM (active), respectively. Further, in experiment [3], the Potency entry was “inactive”.
As to `CC(C)NC[C@@H](C(=O)N1CCN(c2ncnc3c2[C@H](C)C[C@H]3O)CC1)c1ccc(Cl)cc1`, the Potency was 2.64 µM (active) in experiment [1]; 5.9 µM (active) in experiment [13]; 3.32 µM (active) in experiment [4]; 11.8 µM (active) in experiment [5]; 0.132 µM (active) in experiment [6]; 4.32 µM (active) in experiment [7]. The Potency in experiment [8] was 0.833 µM (active); in experiment [9], 6.62 µM (active); in experiment [10] it was 3.32 µM (active); in [11], 2.96 µM (active). The Potency entry in experiment [2] is “inactive”.
As to `COc1cc2c(cc1O)CCC1C2CC[C@@]2(C)C1CC[C@@H]2O` (stereo not given in full), the Potency is 2.64 µM (active) in experiment [1]; 1.32 µM (active) in experiment [2]; 18.6 µM (active) in experiment [12]; 0.833 µM (active) in [4]; 3.72 µM (active) in experiment [5]; 6.62 µM (active) in experiment [6]. For the same compound, the results for the Potency in [8] and in experiment [9] were 0.526 µM (active) and 1.05 µM (active), respectively. The Potency result in experiment [14] and in experiment [11] was “inactive” throughout.
Take `CCN(CC)CCNC(=O)c1c(C)[nH]c(C=C2C(=O)Nc3ccc(F)cc32)c1C`: the Potency in experiment [1] was 10.8 µM (active); in [2], 1.21 µM (active); in experiment [12], 12 µM (active); in [13] it was 42.9 µM (active); in experiment [4], 34 µM (active); in [5] it was 5.4 µM (active). Moreover, the Potency was 1.08 µM (active) in [6]; 17.7 µM (active) in [7]; 7.62 µM (active) in experiment [8]; 21.5 µM (active) in [14]; 4.29 µM (active) in [9]; 22.1 µM (active) in experiment [15]. Besides, the Potency in experiment [10] is 38.2 µM (active); in experiment [11], 4.29 µM (active).
Take `Nc1nc(N)c2nc(-c3cccc(O)c3)c(-c3cccc(O)c3)nc2n1`: the Potency in experiment [1] is 20.9 µM (active); in experiment [2], 11.8 µM (active); in [12], 18.6 µM (active); in experiment [4] it was 8.33 µM (active); in experiment [5], 2.35 µM (active); in experiment [6] it was 1.48 µM (active). Besides, the Potency is 21.7 µM (active) in experiment [7]; 23.5 µM (active) in experiment [14]; 18.7 µM (active) in [9]; 19.2 µM (active) in experiment [15]; 5.9 µM (active) in experiment [10]; 11.8 µM (active) in experiment [11].
For `C[C@H](NC(=O)[C@@H](O)c1cc(F)cc(F)c1)C(=O)N[C@@H]1C(=O)N(C)c2ccccc2-c2ccccc21`, the Potency result in [1], in [2], in experiment [3], in experiment [4], in [7] and in experiment [14] was “inactive” in each case. Further, in [11], the Potency result is “inactive”.
Regarding `CC(=O)O[C@@]12CO[C@H]1C[C@H](O)[C@@]1(C)C(=O)[C@H](O)C3=C(C)[C@@H](OC(=O)C(O)[C@@H](NC(=O)OC(C)(C)C)c4ccccc4)C[C@@](O)([C@@H](OC(=O)c4ccccc4)[C@@H]21)C3(C)C` (stereo not given in full), the Potency result in experiment [1], in [14] and in experiment [15] was “inactive” each time. Further, the Potency in experiment [2] was 0.0166 µM (active); in experiment [12], 0.0001 µM (active); in [13], 0.001 µM (active); in experiment [4] it was 23.5 µM (active); in [6], 0.001 µM (active).
Turning to `CCOC(=O)[C@@H](N)Cc1ccc(-c2cc(O[C@H](c3ccc(Cl)cc3-n3ccc(C)n3)C(F)(F)F)nc(N)n2)cc1`, the Potency in experiment [1] is 20.9 µM (active); in [6] it was 16.6 µM (active); in [7], 27.3 µM (active); in experiment [9] it was 18.7 µM (active). The Potency entry in [2] and in experiment [15] was “inactive” each time.
On to `C#C[C@]1(O)CC[C@@H]2[C@@H]3CCc4cc(O)ccc4[C@H]3CC[C@@]21C`, for which the Potency in experiment [1] was 20.9 µM (active); in experiment [2], 11.8 µM (active); in [13], 14.8 µM (active); in experiment [4], 18.7 µM (active); in experiment [5], 14.8 µM (active); in [6], 11.8 µM (active). In addition, the Potency was 13.2 µM (active) in [8], 18.7 µM (active) in experiment [9], 24.1 µM (active) in [15] and 20.9 µM (active) in experiment [10].
Take `COC1=C2C[C@@H](C)C[C@H](OC)[C@@H](O)[C@@H](C)C=C(C)[C@H](OC(N)=O)[C@@H](OC)C=CC=C(C)C(=O)NC(=CC1=O)C2=O`: the Potency was 0.296 µM (active) in [1]; 13.2 µM (active) in experiment [2]; 4.69 µM (active) in experiment [5]; 1.05 µM (active) in experiment [6]; 4.32 µM (active) in experiment [7]; 0.743 µM (active) in [8]. Besides, the Potency in [15] is 2.41 µM (active); in experiment [10], 4.18 µM (active); in [11], 8.33 µM (active). The Potency result in experiment [14] and in experiment [9] was “inactive” throughout.
